In all, about 16,000 sequences were measured (“rpm ratio (pull-down/input)”: median about 0.94, highest 2% from about 1.7 on). For the sample, the highest values were picked, then their nearest neighbours and some sequences at random.

Among the data in paper PMC12820563, “FoxP3 forms a head-to-head dimer in vivo and stabilizes its multimerization on adjacent microsatellites” are binding signal values, retold here.

For the experiment, the target named is T1, MBP-FoxP1dN (Mus musculus, UniProt P58462 326-579).
T1 sequence: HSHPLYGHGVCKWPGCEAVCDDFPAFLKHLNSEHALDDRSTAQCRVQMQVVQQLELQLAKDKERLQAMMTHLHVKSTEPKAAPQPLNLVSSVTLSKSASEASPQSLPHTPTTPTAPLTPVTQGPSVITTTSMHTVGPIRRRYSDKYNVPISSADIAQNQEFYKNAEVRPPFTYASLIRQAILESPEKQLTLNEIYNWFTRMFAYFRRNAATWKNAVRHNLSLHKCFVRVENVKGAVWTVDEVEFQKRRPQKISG
Kind of experiment: PD-seq (MBP pull-down with sequencing); 20 mM Tris-HCl pH 7.5, 100 mM NaCl, 1.5 mM MgCl2, 0.4 uM protein, 0.1 uM dsDNA library, 30 min, room temperature, amylose pull-down; high values mean tight binding. The following applies: protein: recombinant; tags: His6-MBP; chain copies: 2; dsDNA, one strand shown. A digest of the protocol:
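The N-terminus-lacking fragment of mouse FoxP3 or FoxP1 carried a His6-MBP tag and was expressed in E. coli. At 0.4 µM it was incubated with 0.1 µM Klenow-filled degenerate double-stranded DNA library for 30 min at room temperature in Tris pH 7.5 buffer with NaCl and MgCl2, and complexes were caught on amylose resin, washed three times, released with proteinase K, PCR-barcoded and Illumina-sequenced. Binding is reads-per-million enrichment of pull-down over input with replicates pooled.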
As to “GATGATTGTTCTCCCAGCTGATGAATTTGAGCTCTCGAGTAAACAAATTTTCCTAATCTTTCTGTTCAAGCGCCATCTAC”, the binding signal was 0.775 RPM ratio (pull-down/input).
The value for “GATGATTGTTCTCCCAGCTGATGAATTCTCGGCCTCGAGTAAACAAATTTTCCTAATCTTTCTGTTCAAGCGCCATCTAC” was 0.731 RPM ratio (pull-down/input); that for “GATGATTGTTCTCCCAGCTGATGAATTGCAAAAATCGAGTAAACAAATTTTCCTAATCTTTCTGTTCAAGCGCCATCTAC” was 1.55 RPM ratio (pull-down/input); that for “GATGATTGTTCTCCCAGCTGATGAATTGATGACCTCGAGTAAACAAATTTTCCTAATCTTTCTGTTCAAGCGCCATCTAC” was 1.02 RPM ratio (pull-down/input).
As for “GATGATTGTTCTCCCAGCTGATGAATTAATTCAATCGAGTAAACAAATTTTCCTAATCTTTCTGTTCAAGCGCCATCTAC”, the binding signal was 0.961 RPM ratio (pull-down/input).
In the case of “GATGATTGTTCTCCCAGCTGATGAATTGTTATTGTCGAGTAAACAAATTTTCCTAATCTTTCTGTTCAAGCGCCATCTAC”, the binding signal is 3.45 RPM ratio (pull-down/input).
On to “GATGATTGTTCTCCCAGCTGATGAATTATAGACATCGAGTAAACAAATTTTCCTAATCTTTCTGTTCAAGCGCCATCTAC”, for which the binding signal is 1.21 RPM ratio (pull-down/input).
The value for “GATGATTGTTCTCCCAGCTGATGAATTTAAGGACTCGAGTAAACAAATTTTCCTAATCTTTCTGTTCAAGCGCCATCTAC” was 0.845 RPM ratio (pull-down/input).
Take “GATGATTGTTCTCCCAGCTGATGAATTGTTGGTATCGAGTAAACAAATTTTCCTAATCTTTCTGTTCAAGCGCCATCTAC”: the binding signal was 1.92 RPM ratio (pull-down/input).
As for “GATGATTGTTCTCCCAGCTGATGAATTCTTCACATCGAGTAAACAAATTTTCCTAATCTTTCTGTTCAAGCGCCATCTAC”, the binding signal was 1.08 RPM ratio (pull-down/input).
The value for “GATGATTGTTCTCCCAGCTGATGAATTCTTGTTTTCGAGTAAACAAATTTTCCTAATCTTTCTGTTCAAGCGCCATCTAC” was 2.77 RPM ratio (pull-down/input); that for “GATGATTGTTCTCCCAGCTGATGAATTTCAGTTATCGAGTAAACAAATTTTCCTAATCTTTCTGTTCAAGCGCCATCTAC” was 1.02 RPM ratio (pull-down/input); that for “GATGATTGTTCTCCCAGCTGATGAATTCGCATAATCGAGTAAACAAATTTTCCTAATCTTTCTGTTCAAGCGCCATCTAC” was 1.22 RPM ratio (pull-down/input).
Next, “GATGATTGTTCTCCCAGCTGATGAATTTCTGTCGTCGAGTAAACAAATTTTCCTAATCTTTCTGTTCAAGCGCCATCTAC”: 0.96 RPM ratio (pull-down/input); “GATGATTGTTCTCCCAGCTGATGAATTTATTTTTTCGAGTAAACAAATTTTCCTAATCTTTCTGTTCAAGCGCCATCTAC”: 1.41 RPM ratio (pull-down/input).
Next, “GATGATTGTTCTCCCAGCTGATGAATTCGGTTTCTCGAGTAAACAAATTTTCCTAATCTTTCTGTTCAAGCGCCATCTAC”: 0.847 RPM ratio (pull-down/input).
On to “GATGATTGTTCTCCCAGCTGATGAATTCTAAATATCGAGTAAACAAATTTTCCTAATCTTTCTGTTCAAGCGCCATCTAC”, for which the binding signal is 1.76 RPM ratio (pull-down/input).
“GATGATTGTTCTCCCAGCTGATGAATTCCCTGATTCGAGTAAACAAATTTTCCTAATCTTTCTGTTCAAGCGCCATCTAC”: the binding signal is 0.807 RPM ratio (pull-down/input).
Consider “GATGATTGTTCTCCCAGCTGATGAATTGTGGTTATCGAGTAAACAAATTTTCCTAATCTTTCTGTTCAAGCGCCATCTAC”, for which the binding signal is 1.27 RPM ratio (pull-down/input).
Next, “GATGATTGTTCTCCCAGCTGATGAATTTCGAATCTCGAGTAAACAAATTTTCCTAATCTTTCTGTTCAAGCGCCATCTAC”: 0.83 RPM ratio (pull-down/input).
With “GATGATTGTTCTCCCAGCTGATGAATTAACGCGGTCGAGTAAACAAATTTTCCTAATCTTTCTGTTCAAGCGCCATCTAC”, the binding signal is 0.904 RPM ratio (pull-down/input).
As for “GATGATTGTTCTCCCAGCTGATGAATTACTGTTTTCGAGTAAACAAATTTTCCTAATCTTTCTGTTCAAGCGCCATCTAC”, the binding signal is 2.6 RPM ratio (pull-down/input).
For “GATGATTGTTCTCCCAGCTGATGAATTTGTTTGCTCGAGTAAACAAATTTTCCTAATCTTTCTGTTCAAGCGCCATCTAC”, the binding signal was 2.43 RPM ratio (pull-down/input).
Consider “GATGATTGTTCTCCCAGCTGATGAATTTCACTGGTCGAGTAAACAAATTTTCCTAATCTTTCTGTTCAAGCGCCATCTAC”, for which the binding signal was 0.806 RPM ratio (pull-down/input).
Take “GATGATTGTTCTCCCAGCTGATGAATTTTGTTGGTCGAGTAAACAAATTTTCCTAATCTTTCTGTTCAAGCGCCATCTAC”: the binding signal was 2.26 RPM ratio (pull-down/input).
The value for “GATGATTGTTCTCCCAGCTGATGAATTACGATTGTCGAGTAAACAAATTTTCCTAATCTTTCTGTTCAAGCGCCATCTAC” was 1.16 RPM ratio (pull-down/input).
The value for “GATGATTGTTCTCCCAGCTGATGAATTAAACTAATCGAGTAAACAAATTTTCCTAATCTTTCTGTTCAAGCGCCATCTAC” was 1.09 RPM ratio (pull-down/input).
The value for “GATGATTGTTCTCCCAGCTGATGAATTCAAAACATCGAGTAAACAAATTTTCCTAATCTTTCTGTTCAAGCGCCATCTAC” was 1.99 RPM ratio (pull-down/input); that for “GATGATTGTTCTCCCAGCTGATGAATTTTACAAATCGAGTAAACAAATTTTCCTAATCTTTCTGTTCAAGCGCCATCTAC” was 1.1 RPM ratio (pull-down/input); that for “GATGATTGTTCTCCCAGCTGATGAATTACGATAGTCGAGTAAACAAATTTTCCTAATCTTTCTGTTCAAGCGCCATCTAC” was 1.01 RPM ratio (pull-down/input).
With “GATGATTGTTCTCCCAGCTGATGAATTTTTTTTATCGAGTAAACAAATTTTCCTAATCTTTCTGTTCAAGCGCCATCTAC”, the binding signal was 0.958 RPM ratio (pull-down/input).
The value for “GATGATTGTTCTCCCAGCTGATGAATTCGTCTCTTCGAGTAAACAAATTTTCCTAATCTTTCTGTTCAAGCGCCATCTAC” was 0.871 RPM ratio (pull-down/input).
